In PubChem BioAssay AID720504 (National Center for Advancing Translational Sciences (NCATS), 2013) one finds max response, negative = inhibition and Potency data, which are given here for 85 molecules.

Each structure is given as a SMILES string. Out of some 360,000 compounds screened, about 10,000 (2.8%) were called active. About 4% were inconclusive and are not listed. The full list was thinned out, with actives kept by preference. Unmarked numbers belong to inactive results. Calls come from the whole dose curve; as a rule, active = well fitted inhibition curve with a large enough effect; inconclusive = small, poorly fitted or top-dose-only effect; inactive = flat fitted curve, though single readings scatter.
% is set by controls: 0 for no effect and ±100 for the full control effect; potency is the fitted concentration of half-maximal effect.

Chain of Serine/threonine-protein kinase PLK1 (Homo sapiens) (P53350 whole entry, looked up, the tested form may be a part): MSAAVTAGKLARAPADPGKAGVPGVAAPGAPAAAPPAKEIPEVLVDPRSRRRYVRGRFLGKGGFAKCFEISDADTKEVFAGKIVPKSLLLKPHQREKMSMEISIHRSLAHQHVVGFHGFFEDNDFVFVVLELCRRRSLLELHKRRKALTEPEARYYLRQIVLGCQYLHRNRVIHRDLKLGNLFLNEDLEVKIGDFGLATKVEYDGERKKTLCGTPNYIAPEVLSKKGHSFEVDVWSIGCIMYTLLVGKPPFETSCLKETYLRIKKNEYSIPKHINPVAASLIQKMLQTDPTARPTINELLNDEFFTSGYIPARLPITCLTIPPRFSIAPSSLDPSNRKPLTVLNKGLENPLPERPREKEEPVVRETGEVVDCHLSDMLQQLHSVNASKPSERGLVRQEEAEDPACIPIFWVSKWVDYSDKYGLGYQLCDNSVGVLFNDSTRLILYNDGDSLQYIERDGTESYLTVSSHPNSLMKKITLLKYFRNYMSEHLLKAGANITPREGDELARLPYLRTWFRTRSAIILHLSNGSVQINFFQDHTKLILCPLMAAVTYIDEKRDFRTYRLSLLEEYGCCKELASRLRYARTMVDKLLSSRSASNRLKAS

This assay concerns the target Serine/threonine-protein kinase PLK1 (Homo sapiens) (UniProt P53350). Nature of the assay: qHTS for Inhibitors of PLK1-PDB (polo-like kinase 1 - polo-box domain): Primary Screen. For max response, negative = inhibition: series mostly up to about 57 µM. Note: nearly all actives have a fitted effect of over 65% in size. Particulars: Plk1 PBD binding of FITC phosphopeptide, fluorescence polarization.
As to `CCN1C(=O)N[C@@H](c2ccccc2)C(C(=O)OC)=C1C`, the max response, negative = inhibition was -12.3%.
On the same count and under the same terms, with `COc1cc(C(=O)NCc2ccncc2)cc(Br)c1OCc1ccccc1` the figure was -15.6%; with `Cc1ccccc1-c1n[nH]c(=S)n1/N=C/c1ccc(-c2ccccc2Br)o1`, -17.2%.
For the molecule `CC(C)(C)NS(=O)(=O)c1ccc(NC(=O)NC2CCCCC2)cc1`, the max response, negative = inhibition is -9.85%.
In the case of `COc1ccc(CCCc2nnc(SCc3nc4ccccc4c(=O)[nH]3)n2C)cc1`, the Potency is 3.77 µM (active).
In the case of `COc1ccc(CCN2CC(C(=O)OCC(=O)NCc3ccccc3Cl)CC2=O)cc1OC` (stereo not given), the max response, negative = inhibition was -3.96%.
With `COc1ccc(C(=O)c2c(C)c(CCC#N)n3ccccc23)c(OC)c1`, the Potency was 29.9 µM (active).
In the case of `COc1ccc(C(C(=O)NC(C)(C)C)N(Cc2ccc(F)cc2)C(=O)CCC(=O)Nc2cc(C)on2)cc1` (stereo not given), the max response, negative = inhibition is -11.5%.
Consider `Cc1cccc(-c2cnc(C(O)c3cc(C)cc(C)c3)[nH]2)c1` (stereo not given), for which the max response, negative = inhibition was -12%.
Regarding `COc1cc(NC(=O)c2cc(-c3ccc(F)cc3OC(C)C)n[nH]2)cc(OC)c1OC`, the max response, negative = inhibition is -10.2%.
With `O=C1NC[C@H](CCCCN2C[C@H](Cc3ccccc3)N(Cc3ccccc3)C(=O)C2=O)N(CCc2ccc(O)cc2)C1=O`, the max response, negative = inhibition is 3.35%.
Same read-out and setting: with `CC(C)C[C@H]1CNC(=O)C(=O)N1C[C@@H]1CCCN1C[C@H](Cc1ccccc1)N1C[C@H](CC(C)C)N(CC2CCCCCC2)C(=O)C1=O` the figure was 2.6%; with `COc1ccc(CNC(=O)COC(=O)C(CCSC)N2C(=O)c3ccccc3C2=O)cc1` (stereo not given), -13.1%.
Turning to `CNC[C@H]1OCc2cnnn2CCCC(=O)N([C@H](C)CO)C[C@@H]1C`, the max response, negative = inhibition is -6.68%.
Still for that read-out and setting: to `O=C(Cn1nnc(N2CCCCC2)n1)c1ccc(Cl)c(Cl)c1` belongs -14.1%; to `CCC(=O)Nc1ccc(Nc2nc(Cl)nc(Nc3ccc(NC(=O)CC)cc3)n2)cc1`, -16.7%.
Turning to `O=C(Nc1ccccc1[N+](=O)[O-])C1C(c2ccccc2)=C1c1ccccc1`, the max response, negative = inhibition is 0.94%.
Regarding `Cc1nn(Cc2ccccc2)c(Cl)c1C(=O)OC1CCOC1=O` (stereo not given), the Potency is 21.2 µM (active).
For the molecule `CCOc1ccc(OCC)c(NC(=O)CN(C)S(=O)(=O)c2cccc3nsnc23)c1`, the Potency was 29.9 µM (active).
As to `COCc1cccc(-c2csc(C(O)c3ccc(F)cc3)n2)c1` (stereo not given), the max response, negative = inhibition is -9.74%.
`CC(C)CC1C(=O)N(Cc2cn(Cc3ccco3)nn2)CCS(=O)(=O)N1Cc1ccc(-c2ccc(Cl)c(Cl)c2)cc1` (stereo not given): the max response, negative = inhibition was -13.6%.
In the case of `CCCSc1nc2c(c(=O)n(C)c(=O)n2C)n1Cc1ccc(C)cc1`, the max response, negative = inhibition is -10.2%.
In the case of `COC(=O)c1cccc(N2C(=O)C3C4C=CC(CC4)C3C2=O)c1` (stereo not given), the max response, negative = inhibition is -4.67%.
Regarding `COc1ccc(C(O)C(O)(C(=O)OC(C)C)c2ccc(C)cc2)cc1` (stereo not given), the max response, negative = inhibition was -13.4%.
Turning to `Cc1ccc(NC(=O)C2CCCN2C(=O)OCc2ccccc2)cc1C` (stereo not given), the max response, negative = inhibition is 2.68%.
On to `Brc1ccc(-c2nn[nH]n2)cc1`, for which the Potency was 23.8 µM (active).
As for `Nc1nc(Sc2ncccc2[N+](=O)[O-])n[nH]1`, the max response, negative = inhibition is 4.21%.
As for `CCN1/C(=C/C(=S)Nc2ccccc2)Sc2ccccc21`, the Potency is 21.2 µM (active).
Regarding `CC(C)N(C(=O)COC(=O)c1ccccc1C(=O)N1CCN(c2ccc(F)cc2)CC1)C(C)C`, the max response, negative = inhibition was -8.86%.
Turning to `Cc1cccc(N2CCN(C(=O)C3CCN(S(=O)(=O)c4cnc[nH]4)CC3)CC2)c1C`, the max response, negative = inhibition was 3.15%.
The same measure, in the same setting: to `O=C(Nc1ccccc1)c1cc2ccccc2[nH]1` belongs 0%; to `CCOC(=O)C1(CCOc2ccccc2)CCN(Cc2cc(OC)cc(OC)c2)CC1`, -2.45%.
Consider `O=S1(=O)CC(N2CCSCC2)CN1Cc1cn(Cc2cccc(Cl)c2)nn1` (stereo not given), for which the max response, negative = inhibition was 1.2%.
On the same count and under the same terms, with `CCOC(=O)[C@]12CCC=C1N(CCC1=CCCCC1)C(=O)[C@H](CC(=O)NCc1ccc(C)o1)C2` the figure was -24.8%; with `CS(=O)(=O)c1ccc(C(=O)NNC(=O)c2cccs2)cc1`, -0.622%; with `CC1(C(=O)NS(=O)(=O)c2cccc(OC(F)F)c2)CCN1C(=O)C1CC1` (stereo not given), 3.22%.
`CCOC(=O)c1cnc(SCC(=O)Nc2cccc(OC)c2)nc1N`: the max response, negative = inhibition is -5.18%.
On the same count and under the same terms, to `Cc1cccc(N2CCN(C(=O)c3ccccc3NC(=O)C3CCCCC3C(=O)O)CC2)c1` (stereo not given) belongs -5.42%.
On to `CCCCNC(=O)C[C@@H]1C[C@@]2(C(=O)OCC)CCC=C2N(Cc2cccc3ccccc23)C1=O`, for which the max response, negative = inhibition was -0.117%.
Regarding `CCOc1ccc(NC(=O)c2cc(C)nc3ccccc23)cc1`, the max response, negative = inhibition is -0.67%.
The same measure, in the same setting: to `CCC(=O)N1CCC(C)(C(=O)Nc2cc(OC)c(OC)c(OC)c2)C1` (stereo not given) belongs 4.76%.
`CCOc1ccc(N(CC(=O)OC)S(=O)(=O)c2c(C)noc2C)cc1`: the Potency is 26.7 µM (active).
Turning to `CCOC(=O)[C@]12CCCC=C1N(Cc1ccc(Cl)cc1Cl)C(=O)[C@H](CC(=O)N1CCCCC1)C2`, the max response, negative = inhibition was -4.73%.
For `O=C(O)c1ccccc1CSc1nc2ccccc2s1`, the Potency was 8.44 µM (active).
As for `CC1=NN(C(N)=S)C(=O)C1N=Nc1cc(Cl)ccc1Cl` (stereo not given), the Potency is 26.7 µM (active).
Turning to `CCCNC(=O)C1(C)CCCN(Cc2c(C)nn(-c3ccccc3)c2C)C1` (stereo not given), the max response, negative = inhibition is 2.73%.
On the same count and under the same terms, with `CCCCN(C(C)=O)c1ccc2c(c1)C1CC2CCN1Cc1ccccc1` (stereo not given) the figure was -11%.
Consider `CC(Sc1nnnn1C1CCCCC1)C(=O)O` (stereo not given), for which the Potency is 4.23 µM (active).
With `CCCCC[C@H](C)N1C[C@@H](COCc2ccccc2)Oc2cc(N3CCC[C@@H]3CO)ccc2S1(=O)=O`, the max response, negative = inhibition was -6.61%.
Same read-out and setting: with `CCNC(=O)C1(C)CCCN1C(=O)c1ccc(N(C)C)cc1` (stereo not given) the figure was -10.7%; with `CS(=O)(=O)/C(C#N)=C/c1cccn1S(=O)(=O)c1ccc([N+](=O)[O-])cc1`, -19.8%.
The same measure, in the same setting: to `CC[C@@H](C)[C@H](NC(=O)CCc1c(C)c2cc3c4c(oc3c(C)c2oc1=O)CCCC4)C(=O)O` belongs -24%; to `CCCc1nc2ccccc2n1C(C)C(=O)NC(C)(C)C` (stereo not given), -5.55%.
Still for that read-out and setting: with `Cc1ccc(S(=O)(=O)/N=C(/Nc2ccccn2)c2ccc(Cl)cc2)cc1` the figure was -1.19%; with `Cc1c(NC(=O)c2coc(=O)c(Br)c2)c(=O)n(-c2ccccc2)n1C`, -12.4%.
As to `CCCNC(=O)c1ccc(Cl)c(Cl)c1`, the Potency is 21.2 µM (active).
In the case of `COc1ccc(C(NC(=O)C2CCN(CCCc3ccccc3)CC2)c2cccs2)cc1` (stereo not given), the max response, negative = inhibition is -15.3%.
On the same count and under the same terms, to `Cc1ccc(F)c(NC(=O)CCc2ccccc2)c1` belongs -9.88%; to `O=C1CCCc2nn(-c3ccccc3)nc21`, -8.07%.
Still for that read-out and setting: with `CNC(=O)C[C@H]1C(=O)N(c2ccc(OC)cc2)C[C@@H]1Cc1ccccc1` the figure was -11.8%.
Regarding `COC(=O)c1nc(NC(=O)c2ccc(C(C)(C)C)cc2)n[nH]1`, the Potency was 3.77 µM (active).
Take `CCN(CC(=O)Nc1cccc(S(=O)(=O)N2CCCCC2)c1)Cc1ccccc1`: the max response, negative = inhibition was 1.36%.
`COc1ccc(S(=O)(=O)N2CCCCC2c2cc(C(=O)NCc3ccc(F)cc3)no2)cc1` (stereo not given): the max response, negative = inhibition was 4.51%.
Regarding `CCN(C(=O)CN1CCN(Cc2ccccc2)CC1)c1c(N)n(Cc2ccccc2)c(=O)[nH]c1=O`, the Potency was 23.8 µM (active).
Regarding `COc1ccc(-n2nc(C(=O)NCC(=O)N3CCCCCC3)c3ccccc3c2=O)cc1Cl`, the max response, negative = inhibition was 4.93%.
`CCOC(=O)[C@]12CCC=C1N(Cc1ccco1)C(=O)[C@H](CC(=O)N1CCSCC1)C2`: the max response, negative = inhibition was -15.1%.
Turning to `N#Cc1c(C(F)(F)F)cc(-c2ccc(Cl)cc2)nc1SCC(=O)O`, the max response, negative = inhibition was -8.73%.
With `Cc1cc(/C=C2/C(=N)N3C(=NC2=O)SN=C3S(C)(=O)=O)c(C)n1-c1ccccc1`, the Potency was 26.7 µM (active).
Regarding `CC(C)C1Cc2[nH][nH]c(=O)c2C(c2ccc(Cl)cc2)O1` (stereo not given), the max response, negative = inhibition is -26.3%.
Turning to `O=C(Nc1ccccc1Cl)/C(Cl)=C(\Cl)S(=O)c1ccccc1` (stereo not given), the Potency is 1.34 µM (active).
Take `Cc1ccc(S(=O)(=O)NN=C2CC(C)(C)CC(=O)C2(C)C)cc1`: the max response, negative = inhibition was -5.23%.
Still for that read-out and setting: to `CN(C)/C=C/C(=O)c1ccccc1F` belongs -6.3%.
In the case of `O=C(Nc1ccc2c(c1)OCCO2)C(C1CC1)N1CCC(Cc2ccccc2)CC1` (stereo not given), the max response, negative = inhibition is 1.88%.
Same read-out and setting: with `CCCC/S(C)=N/S(=O)(=O)c1ccc(C)cc1` (stereo not given) the figure was -5.69%.
The same measure, in the same setting: to `Nc1cc(=O)n(Cc2ccccc2)c(=O)n1Cc1ccccc1` belongs -11.9%.
Take `COc1ccc(C(=O)N2CCCCC2C(=O)Nc2ccc(-n3nc(C)cc3C)cc2)o1` (stereo not given): the Potency was 23.8 µM (active).
In the case of `CN(C)CCn1c(=S)[nH]c2ccc(Cl)cc2c1=O`, the max response, negative = inhibition was -5.51%.
For `Cc1cccc(C)c1Cn1c(C)c(C(=O)NCc2cccc(Cl)c2)sc1=O`, the max response, negative = inhibition is -19.8%.
Regarding `COc1ccc(/C=C2/C(=O)OCc3cc(OC)c(OC)cc32)c(OC)c1`, the max response, negative = inhibition was -13%.
With `CCC(C)CN1C(=O)CSCC1(C)C(=O)NCc1ccccc1` (stereo not given), the max response, negative = inhibition is -12.2%.
Regarding `CC(=O)c1cccc(-c2cnc3c(NC=O)cc(-c4ccccc4Oc4ccccc4)cn23)c1`, the max response, negative = inhibition is -5.21%.
On the same count and under the same terms, with `COc1cccc(C(O)c2nc(-c3ccc(C)c(C)c3)cs2)c1` (stereo not given) the figure was -8.07%.
Regarding `COC(=O)c1ccc2nc(-c3ccc(F)cc3)c(Cc3ccc(C)cc3)n2c1`, the max response, negative = inhibition is 1.02%.
Consider `COc1cc(NC(=S)N2CCCC(C)C2)c(OC)cc1Cl` (stereo not given), for which the Potency was 18.9 µM (active).
In the case of `Cc1ccc(Cn2c(C)c(C(=O)NCc3ccccc3C(F)(F)F)sc2=O)cc1`, the max response, negative = inhibition was -12.2%.
